Assay outcomes from PubChem.
Peg3 prom inh = inhibitors of Peg3 promoter. HeLa PEG-Prom luciferase reporter, luminescence, overnight. inhibition, % at 20 µM. 1.7% of 360,000 active. AID 588405;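 active = inhibition of at least 50% at 20 µM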
CF NFkB block = inhibitors of cystic fibrosis induced NF-kB; 0.86% of 360,000 active; inhibition, % at 5 µM; AID 588850; KKLEB NF-kB-GFP reporter, PAF-induced, GFP fluorescence overnight;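 active = at least 50% inhibition at 5 µM, scaled per plate between neutral and stimulator controls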;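 note: PAF is a Pseudomonas aeruginosa culture filtrate used as stimulus; plate controls were PAF-stimulated DMSO wells for no effect and unstimulated DMSO wells for full effect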
TROY signal inh = blocks TROY-dependent signaling in reporter cells | Q293 LMP1-TROYcd NF-kB luciferase reporter, 4 h | inhibition, % at 10 µM | 0.98% of 360,000 active | AID 1347056;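 active = compounds whose plate-normalised and pattern-corrected inhibition of the luciferase reporter signal at the single screening dose is 50% or more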
HIF-2a inh = inhibitors of HIF-2a. 786-0 RCC cells HIF-2a reporter, luciferase luminescence, overnight. inhibition, % at 18.8 µM. 0.72% of 360,000 active. AID 624352;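 active = inhibition of the luminescence signal of 40% or more relative to plate controls, in a single-dose primary screen at 18.75 µM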
KKLEB tox = reduces viability of KKLEB cystic fibrosis airway cells | KKLEB CF airway cells viability, ATPlite luminescence, overnight; active compounds read low; cells stimulated with P. aeruginosa culture filtrate | activity change (cytotoxicity), % at 5 µM | 0.36% of 360,000 active;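 active = corrected activity change at or below -50% at 5 µM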
TWEAK Fn14 block = TWEAK-Fn14 signaling inhibition; TWEAK-stimulated Fn14 reporter cells, luciferase luminescence, 8 h; 2% of 360,000 active; inhibition, % at 10 µM; AID 1159606; in the data active = inhibition above about 50%
Numbers without * were called inactive; x = not tested or not shown. Only some compounds are listed: those with a hit (about 4% of all), similar ones and a draw of the others.

SMILES | Peg3 prom inh | CF NFkB block | TROY signal inh | HIF-2a inh | KKLEB tox | TWEAK Fn14 block
Cc1cc(C(=O)COC(=O)CNC(=O)c2ccccc2)c(C)n1CC1CCCO1 (centres undefined) | 26 | -14 | 5 | -17 | 6 | 60*
FC(F)Oc1ccc(C2N=C(c3ccccc3)NO2)cc1 (centres undefined) | -473 | -5 | 6 | -273 | 3 | 24
CC(C(=O)O)c1ccc(N2Cc3ccccc3C2=O)cc1 (centres undefined) | -83 | -13 | 8 | 10 | 14 | 70*
O=C1Nc2ccccc2N(O)N1c1cc(-c2ccccc2Cl)no1 | 1 | -4 | 1 | -5 | -6 | 55*
O=C(O)c1ccc(/C=N/NC(=O)c2cc(-c3cccs3)nc3ccccc23)cc1 | 65* | 2 | -9 | -14 | -8 | -6
COc1ccc(C(=O)Nc2nnc(SCC(=O)NCc3ccco3)s2)c(OC)c1 | -39 | -5 | 43 | 1 | -11 | 75*
COc1ccc(C(=O)Nc2cnccn2)cc1[N+](=O)[O-] | -10 | -21 | -2 | -10 | 17 | 6
C=Cc1ncc(OC)c2c1[nH]c1ccccc12 | 81* | 5 | 10 | 31 | -54* | 24
COc1ccc(-c2cc3ccc(F)cc3cn2)cc1 | -205 | -38 | -15 | -183 | -13 | 50*
COc1ccc(CCN(C)C2CCCN(S(=O)(=O)c3ccccc3)C2)cc1OC (centres undefined) | 24 | -2 | -21 | 20 | -8 | -26
CCOC(=O)c1ccc(-c2c(-c3ccccc3OC)sc3ccc(OC)cc23)cc1F | 5 | -10 | 53* | -22 | 0 | -9
COCCn1c(C)cc(C(=O)CSc2nc3ccccc3o2)c1C | -190 | -14 | 5 | -124 | 4 | -7
O=C(N/N=C/c1ccc(Cl)cc1)c1n[nH]c2c1CCCC2 | -201 | 33 | -29 | -251 | 7 | -3
O=C(O)C(Cc1cccs1)c1cccs1 (centres undefined) | 19 | 20 | -10 | 3 | 7 | -10
CCc1c(C2(O)CCCCC2)[nH]c2ccc(C(F)(F)F)cc12 | 47 | 16 | 56* | -13 | 27 | 16
COC1CC(N)C2OC(c3ccccc3)OCC2O1 (centres undefined) | 11 | -27 | -23 | 5 | -7 | 2
CC(=O)OCC(=O)c1c[nH]c2ccccc12 | -5 | -9 | -10 | 32 | -8 | -8
COc1ccc(C(C)(C)C)cc1NC(=O)CNc1cccc2ccccc12 | 20 | 15 | 40 | 4 | -2 | 58*
O=C(NC1CCCCC1)C(c1ccncc1)N(Cc1ccccc1)C(=O)c1ccc(-c2ccccc2)[nH]1 (centres undefined) | 14 | 38 | -9 | -32 | -50* | 2
Cc1cc(-c2onc3ccc(Cl)cc23)ccc1O | -224 | 14 | 5 | -171 | 11 | -20
CN(c1cccc(NC(=O)c2ccc(N(C)S(=O)(=O)c3ccccc3)cc2)c1)S(C)(=O)=O | 38 | -3 | 31 | 22 | 4 | 42
Cc1ccc(NC(=O)CCc2nc3sc4c(c3c(=O)[nH]2)CCCC4)c(Br)c1 | 28 | -9 | 9 | 12 | 7 | -3
CCCC(C)c1oc(=O)cc(O)c1C (centres undefined) | -8 | 2 | 11 | -1 | 14 | -3
CC(C)C[C@H]1CN=C(Nc2ccccc2)N1CC1CCC(C(C)(C)C)CC1 (some centres undefined) | 103* | 43 | 41 | 4 | -41 | -35
CCOc1ccc(OCCC(=O)N(CCC2=CCCCC2)c2c(N)n(Cc3ccccc3)c(=O)[nH]c2=O)cc1 | 29 | 0 | 17 | 18 | 2 | 8
N#Cc1ccc(OC(=O)C2CCN(C3=NS(=O)(=O)c4ccccc43)CC2)cc1 | -7 | -20 | 6 | 7 | 20 | 18
